PubChem BioAssay (NCATS)
Records with an inconclusive call do not appear. The source made the active and inactive calls. Unless noted, calls come from the whole dose curve; as a rule, active = well fitted curve in the direction sought with a large enough effect; inconclusive = small, poorly fitted or top-dose-only effect, or another doubt; inactive = no such curve, though single readings can be large; an effect the other way counts as inactive or inconclusive.

Key:
[1] = S16 Schwann cell viability assay (CellTiter-Glo assay) (AID 624031);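 note: cellular ATP luminescence as a viability measure; series mostly up to about 58 µM; plate controls were DMSO-treated cells for no effect and cell-free wells for full effect; nearly all actives have a fitted effect of over 70% in size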
Procedure, shortened: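 Untransfected S16 rat Schwann cells; compound 24 h, 37 °C/5% CO2; CellTiter-Glo ATP luminescence. % activity vs no-cell wells and DMSO controls (0%); concentration-effect curves classed by r2, response magnitude, activity.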

[2] = S16 Schwann cell PMP22 intronic element firefly luciferase assay (AID 624032); note: nearly all actives have a fitted effect of over 30% in size; note: potency is the fitted concentration of half-maximal effect
Procedure, shortened: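 Rat S16 Schwann cells stably carrying a PMP22 intronic element-driven Fluc reporter were seeded overnight, then exposed to compounds for 24 h at 37 °C. Luminescence was normalized to PTC124 (positive control) and DMSO (0% activity).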

[3] = qHTS assay for small molecule agonists of the antioxidant response element (ARE) signaling pathway (AID 651741; active = well fitted activation curve with a large enough effect in the signal ratio; the % refers to the signal ratio; note: % of control where 0% means no effect)
Procedure, shortened: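 Reporter: beta-lactamase under ARE, stably in HepG2. Exposure: 16 h, 37 C, compounds delivered in DMSO by pin tool after 5 h cell preincubation. Readout: FRET substrate fluorescence after 2 h at RT.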

[4] = qHTS assay for small molecule activators of the p53 signaling pathway (AID 651743; active = well fitted activation curve with a large enough effect in the signal ratio, not every such curve was filed as active; the % refers to the signal ratio; note: series mostly up to about 92 µM; % of control where 0% means no effect); details: HCT-116 p53RE-bla, beta-lactamase FRET ratio, 16 h; stronger effect = higher value
Procedure, shortened: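 Agonist-mode quantitative HTS in HCT-116 cells carrying a p53-response-element beta-lactamase reporter; 16 h compound treatment at 37 C, then FRET substrate loading for 2 h at room temperature and fluorescence read.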

[5] = qHTS assay for small molecule activators of the nuclear factor-kappa B (NF-kB) signaling pathway (AID 651749; active = well fitted activation curve with a large enough effect in the signal ratio; the % refers to the signal ratio; note: series mostly up to about 77 µM; % of control where 0% means no effect); details: NF-kB-bla ME-180 cells, beta-lactamase FRET ratio, 16 h; stronger effect = higher value
Procedure, shortened: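 Human ME-180 cervical cells with an NF-kB-bla construct; compounds added via 23 nL pin transfer, DMSO as vehicle; incubation 16 hr. Reporter activity measured by FRET disruption.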

[6] = target: Tumor necrosis factor (Homo sapiens) (UniProt P01375); test: qHTS assay to identify small molecules that stimulate Tumor Necrosis Factor-alpha (TNF-alpha) secretion (AID 651757; active = well fitted curve in the direction sought with a large enough effect in the signal ratio; the % refers to the signal ratio; note: 0% is about no effect)
Procedure, shortened: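 Human monocytic THP-1 cells are plated, treated with compound and held at 37 C for 17 hrs. Labeled anti-TNF-alpha antibody mixture is then added; after 3 hr at room temperature, TR-FRET signal reports secreted TNF-alpha.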

[7] = qHTS assay for environmental chemicals that activate the Aryl hydrocarbon Receptor (AhR) signaling pathway (AID 651777); details: 1A2-DRE human hepatoma cells, luciferase, 24 h; stronger effect = higher value; note: % of control where 0% means no effect; nearly all actives have a fitted effect of over 15% in size
Procedure, shortened: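 Luminescence read-out: One-Glo added for 30 min at RT after 24 hr compound treatment (37 C, 5% CO2) of human hepatoma cells expressing a DRE/CYP1A2 promoter–luciferase reporter; increased signal indicates AhR activation.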

[8] = target: Peroxisome proliferator-activated receptor alpha (Homo sapiens) (UniProt Q07869); test: qHTS assay for small molecule agonists of the peroxisome proliferator-activated receptor alpha (PPARalpha) signaling pathway (AID 651778); details: PathHunter PPARalpha complementation, chemiluminescence, 6 h; stronger effect = higher value; note: % of control where 0% means no effect
Procedure, shortened: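 Cells plated at 2,000/well and held overnight at 37 C, 5% CO2, then compound added by pin tool for 6 hr; after PathHunter detection reagent and 60 min at room temperature, chemiluminescence from enzyme complementation was read.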

[9] = qHTS assay for small molecule agonists of the antioxidant response element (ARE) signaling pathway measured by Nrf2-dependant transcriptional activity (AID 720636; active = well fitted curve in the direction sought with a large enough effect in the repeat runs; an effect the other way counts as inactive or inconclusive;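 note: HepG2 cells with an ARE-driven luciferase reporter; % of control where 0% means no effect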)
Procedure, shortened: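 HepG2 ARE-luc reporter line, 1% dialyzed FBS; 6 hr attachment at 37 C, compound pinned in, 16 hr at 37 C/5% CO2; ONE-Glo, 30 min RT, luminescence read.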

[10] = qHTS assay for small molecule agonists of the antioxidant response element (ARE) signaling pathway measured by Nrf2-dependant transcriptional activity - cell viability counter screen (AID 720653; active = well fitted curve in the direction sought with a large enough effect in the repeat runs; an effect the other way counts as inactive or inconclusive; note: % is set by controls: 0 for no effect and ±100 for the full control effect); details: ARE-bla HepG2 viability, CellTiter-Glo ATP luminescence, 16 h; stronger effect = lower value
Procedure, shortened: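 ARE-bla HepG2 cells (2,000/well) rested 5 hrs at 37C/5% CO2, then exposed to compounds in DMSO for 16 hrs. Viability was read in the same wells as intracellular ATP by luminescence, 30 min at room temperature after reagent addition.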

[11] = qHTS Assay for Identifying Gametocytocidal Compounds (AID 743244);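 note: % is set by controls: 0 for no effect and ±100 for the full control effect; actives lower the fluorescent signal which means gametocytes are killed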; details: P. falciparum 3D7 stage III-V gametocytes, alamarBlue, 72 h; max response: stronger effect = lower value
Procedure, shortened: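 Compounds are pinned into medium, gametocytes (stage III–V, 3D7, 20,000 cells/well) added, and plates held 72 h at 37 °C in 5% CO2. AlamarBlue follows for 24 h before fluorescence reading.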

[12] = qHTS assay for cell viability of HEK293 cells (AID 743288); details: ATP luminescence (CellTiter-Glo), 18 h, stronger effect = lower value; note: % is set by controls: 0 for no effect and ±100 for the full control effect; nearly all actives have a fitted effect of over 50% in size
Procedure, shortened: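 ATP luminescence (CellTiter-Glo) reports metabolically competent cell number after parental HEK293 cells, 2,000/well, were treated with DMSO-dissolved compounds for 18 h at 37 C; reagent incubation 30 min, room temperature.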

[13] = qHTS assay for cell viability of the p53RE-bla HCT-116 cell line (AID 743292); note: % is set by controls: 0 for no effect and ±100 for the full control effect; nearly all actives have a fitted effect of over 55% in size
Procedure, shortened: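 Luminescent ATP quantitation (CellTiter-Glo) served as the viability read-out; reagent was added after 16 h compound exposure at 37 C and read after 30 min at room temperature. Cells: p53RE-bla HCT-116, 4,000 per well.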

[14] = qHTS assay to identify small molecules that stimulate interleukin-8 (IL-8) secretion (AID 651758; active = well fitted activation curve with a large enough effect in the signal ratio; the % refers to the signal ratio; note: 0% is about no effect)
Procedure, shortened: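 Quantitative HTS in THP-1 monocytic cells at 2000 cells per well, with 16 hrs compound incubation at 37 C. IL-8 in the medium was then quantified by HTRF immunoassay, read after 1-3 hrs at room temperature.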

[15] = S16 Schwann cell PMP22 intronic element beta-lactamase assay (AID 624044; calls by dose curve;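 note: 0% = DMSO and -100% = potassium clavulanate positive control; nearly all actives have a fitted effect of over 15% in size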)
Procedure, shortened: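 Beta-lactamase reporter under a PMP22 intronic regulatory element in stable S16 rat Schwann cells; 24 h compound exposure. 460 nm blue signal normalized between DMSO (0%) and potassium clavulanate, with 535 nm FRET tracking viability; curves classed by r2 and response.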

[16] = target: Nuclear receptor ROR-gamma (Homo sapiens) (UniProt P51449); test: qHTS assay for small molecule antagonists of the retinoid-related orphan receptor gamma (ROR-gamma) signaling pathway (AID 651802);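 note: CHO cells with doxycycline-induced ROR-gamma expression; series mostly up to about 92 µM; % is set by controls: 0 for no effect and ±100 for the full control effect; nearly all actives have a fitted effect of over 60% in size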
Procedure, shortened: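 Steps: cells dispensed; compound or DMSO transferred by pin tool; doxycycline added to induce the ROR response element-driven luciferase; plates held 16hr at 37C; ONE-Glo added and luminescence measured.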

Tumor necrosis factor (Homo sapiens), sequence (P01375 whole entry, looked up): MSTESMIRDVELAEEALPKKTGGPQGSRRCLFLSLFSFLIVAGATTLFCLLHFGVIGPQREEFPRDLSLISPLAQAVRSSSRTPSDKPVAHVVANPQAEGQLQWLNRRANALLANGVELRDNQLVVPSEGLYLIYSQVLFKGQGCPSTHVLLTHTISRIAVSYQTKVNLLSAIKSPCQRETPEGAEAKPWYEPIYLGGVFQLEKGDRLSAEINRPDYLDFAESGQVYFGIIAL
Peroxisome proliferator-activated receptor alpha (Homo sapiens), sequence (Q07869 whole entry, looked up): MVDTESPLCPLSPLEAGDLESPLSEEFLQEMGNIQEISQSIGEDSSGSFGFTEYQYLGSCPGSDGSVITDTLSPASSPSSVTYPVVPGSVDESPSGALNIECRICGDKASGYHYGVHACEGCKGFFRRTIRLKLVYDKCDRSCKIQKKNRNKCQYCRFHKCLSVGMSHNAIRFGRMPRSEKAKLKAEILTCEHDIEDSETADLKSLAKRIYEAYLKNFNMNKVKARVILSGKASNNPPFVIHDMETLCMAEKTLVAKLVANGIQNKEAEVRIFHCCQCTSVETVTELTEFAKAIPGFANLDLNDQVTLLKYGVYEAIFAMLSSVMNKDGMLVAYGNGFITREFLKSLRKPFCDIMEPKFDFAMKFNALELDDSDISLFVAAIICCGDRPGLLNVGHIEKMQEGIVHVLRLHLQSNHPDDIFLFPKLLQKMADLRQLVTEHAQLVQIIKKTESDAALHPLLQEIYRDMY
Nuclear receptor ROR-gamma (Homo sapiens), sequence (P51449 whole entry, looked up): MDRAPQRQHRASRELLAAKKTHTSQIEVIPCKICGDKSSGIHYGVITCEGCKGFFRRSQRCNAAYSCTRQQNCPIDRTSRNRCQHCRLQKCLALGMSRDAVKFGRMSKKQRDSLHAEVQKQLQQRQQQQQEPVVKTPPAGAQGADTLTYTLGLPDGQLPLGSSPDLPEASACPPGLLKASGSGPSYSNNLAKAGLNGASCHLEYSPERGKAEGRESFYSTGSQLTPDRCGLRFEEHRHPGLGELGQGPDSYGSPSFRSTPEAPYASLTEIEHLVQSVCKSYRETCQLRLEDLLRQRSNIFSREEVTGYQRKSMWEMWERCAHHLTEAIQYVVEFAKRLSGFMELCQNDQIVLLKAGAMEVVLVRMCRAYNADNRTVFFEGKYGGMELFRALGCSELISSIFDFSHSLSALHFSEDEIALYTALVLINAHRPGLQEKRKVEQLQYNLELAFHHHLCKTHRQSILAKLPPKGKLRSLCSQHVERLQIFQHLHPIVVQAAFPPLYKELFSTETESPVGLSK

CC(=O)Nc1cccc(O)c1
inactive: outcome [1] | Potency [2] | Potency [3] | activation [4] -0.0293% | activation [5] 0.693% | outcome [6] | activation [7] 2.7% | max response [8] -0.0766% | outcome [9] | max response [10] 3.22% | max response [11] 5.77% | max response [12] -4.32% | outcome [13]

CC(=O)Oc1cccc(C)c1
inactive: outcome [1] | Potency [2] | max response [11] 19.2%

C=CCNC(N)=S
inactive: outcome [1] | Potency [2] | Potency [3] | activation [4] -1.91% | activation [5] -0.527% | outcome [6] | outcome [14] | activation [7] 0.627% | max response [8] -1.33% | outcome [9] | max response [10] 0.701% | max response [11] 5.17% | max response [12] -7.7% | outcome [13]

CC[N+](CC)(CC(=O)Nc1c(C)cccc1C)Cc1ccccc1
inactive: outcome [1] | Potency [2] | Potency [3] | activation [4] -6.37% | activation [7] 0.016% | max response [8] 1.81% | outcome [9] | max response [10] -0.181% | max response [11] 7.32% | max response [12] -11.2% | outcome [13]

NNc1nnc(NN)c2ccccc12
inactive: outcome [1] | Potency [2] | outcome [15] | max response [11] 5.69%

CCCCCC(N)=O
inactive: outcome [1] | Potency [3] | activation [4] 0.75% | activation [5] 0.129% | outcome [6] | activation [7] -0.0681% | max response [8] -2.19% | outcome [16] | outcome [9] | max response [10] -1.07% | max response [11] 2.77% | max response [12] 7.6% | outcome [13]
active: Potency [2] 14.4 µM

CCOc1ccc(C(=O)OCCN(CC)CC)cc1
inactive: outcome [1] | Potency [2] | max response [11] 4.91%

CCCCCCCCCCCCCCCCC(C(=O)O)C(O)(CC(=O)O)C(=O)O (stereo not drawn)
inactive: outcome [1] | Potency [2] | outcome [15] | max response [11] 6.09%

OC[C@@H](O)[C@@H](O)[C@H](O)[C@H](O)CO
inactive: outcome [1] | Potency [2] | activation [4] -0.611% | activation [5] -2.19% | activation [7] -0.115% | max response [8] -1.72% | outcome [9] | max response [10] -1.54% | max response [11] 5.56% | max response [12] -10.6% | outcome [13]

CC(N)CCCC(C)(C)O (stereo not drawn)
inactive: outcome [1] | Potency [2] | max response [11] -9.78%

CN(C/C=C/C#CC(C)(C)C)Cc1cccc2ccccc12
inactive: outcome [1] | outcome [15] | max response [11] -1.43%

O=C(Cn1ccnc1[N+](=O)[O-])NCCO
inactive: outcome [1] | Potency [2] | max response [11] 11.8%

Cc1ccsc1C(=CCCN1CCC[C@@H](C(=O)O)C1)c1sccc1C
inactive: outcome [1] | outcome [15] | max response [11] -0.959%

CCOC(=O)[C@H](CCc1ccccc1)N[C@@H](C)C(=O)N1CCC[C@H]1C(=O)O
active: Potency [2] 0.0144 µM
inactive: outcome [1] | max response [11] -2.72%

Nc1ncnc(Nc2ccccc2)n1
inactive: outcome [1] | Potency [2] | max response [11] -1.5%

COc1ccccc1OC(=O)Oc1ccccc1OC
inactive: outcome [1] | Potency [2] | max response [11] 1.99%

CCN(CC)CCc1nc(-c2ccccc2)no1
inactive: outcome [1] | Potency [2] | max response [11] 1.91%

COc1ccc(Cc2cnc(N)nc2N)cc1OC
inactive: outcome [1] | Potency [2] | max response [11] 1.42%

CN1C(C)(C)CCCC1(C)C
inactive: outcome [1] | Potency [2] | max response [11] -1.65%

CCCCCCCC(=O)OCC(O)CO (stereo not drawn)
inactive: outcome [1] | Potency [2] | max response [11] 0.163%

O=C(O)c1ccc[n+]([O-])c1
inactive: outcome [1] | Potency [2] | max response [11] -6.63%
